From PubChem BioAssay AID651812 (National Center for Advancing Translational Sciences (NCATS), 2012)
Screen size: about 2,100 compounds; about 650 (31%) were called active. Inconclusive results (about 16%) are left out. The call rests on the fitted dose curve; in most records, active means well fitted inhibition curve with a large enough effect; inconclusive means small, poorly fitted or top-dose-only effect; inactive means flat fitted curve, though single readings scatter. Some of the results follow.

assay: qHTS for inhibitors of Vif-A3G interactions: Cherry picks; details: HeLa A3G-eYFP + Vif (tagged APOBEC3G with the HIV-1 protein that degrades it), 24 h; Potency: eYFP fluorescence increase; series mostly up to 36.9 µM; activity, negative = fluorescence increase: at the top concentration; further: nearly all actives have a fitted effect of over 80% in size; on activity, negative = fluorescence increase: % of control where 0% means no effect
Description: The recent discovery and characterization of host restriction factors, which provide a potent defense to invading retroviruses, has provided new targets for antiviral drug development. APOBEC3G (A3G) and APOBEC3F (A3F) are potent cytidine deaminases that block HIV-1 replication; HIV-1 expresses the Vif protein, which counteracts A3G and A3F by binding to them and inducing their proteasomal degradation. The Vif-A3G and Vif-A3F interactions provide two potential targets for development of small molecules which can interfere with the ability of Vif to degrade A3G or A3F. […] To identify inhibitors that can interfere with Vif mediated degradation of A3G and A3F, we have developed Hela cell lines that stably express A3G or A3F tagged with eYFP at the C-terminal end (A3G-eYFP or A3F-eYFP, respectively) and Vif. In the absence of an inhibitor, Vif induces degradation of A3G-eYFP and A3F-eYFP, and the cells are not fluorescent. In the presence of an inhibitor, it is expected that Vif will be unable to degrade A3G-eYFP and/or A3F-eYFP, resulting in an increase in yellow fluorescence. In this assay, Vif A3G was screened against the cherry picks ordered from the MLSMR. NIH Chemical Genomics Center [NCGC] NIH Molecular Libraries Probe Centers Network [MLPCN] MLPCN Grant: MH093245 Assay Submitter (PI): Vinay Pathak, National Cancer Institute
A3G-Vif cells were harvested from T225 flask and resuspended in phenol free OPTI-MEM medium with 5% FBS. Then 5 uL of 140,000 cells/mL resuspended cells was dispensed into each well of low base Aurora COC 1,536-well plates (black walled, clear bottom) using a Multidrop Combi dispenser. After overnight culture at 37 deg C with 5% CO2, a total of 23 nL of compounds at 5 selected concentrations from the NPC or positive control (2 mM stock of MG132) in DMSO was transferred to each well of the assay plate using a pintool (Kalypsys, San Diego, CA), and the plates were further incubated at 37 deg C with 5% CO2 for 24 hours. After that, the plates were measured on Acumen Explorer (TTP Lab Tech). The fluorescence was detected by 488 nm/Ex and […].
Potency means the concentration at half of the fitted maximal effect.

| Compound | Potency | activity, negative = fluorescence increase |
| --- | --- | --- |
| CN1CCN(c2ccc(/C=C3\C(=O)NC(=S)N(c4cccc(Br)c4)C3=O)o2)CC1 | 18.4 µM (active) |  |
| O=C1/C(=C/c2ccc3c(c2)OCO3)SC(=S)N1CCC(=O)N(CCO)c1ccccc1 | 23.1 µM (active) |  |
| CN1C(=O)C(=Cc2ccc(N3CCCCC3)o2)C(=O)N(C)C1=S | 7.31 µM (active) |  |
| N#CC1=C(N)Oc2c(c(=O)sc3ccccc23)C1c1cccnc1 (stereo not drawn) |  | -9.63% (inactive) |
| CC(C)CCCn1c(O)c(/C=C2/C=CC=N2)c(=O)[nH]c1=O | 23.1 µM (active) |  |
| CCCCn1c(O)c(C(=O)/C=C/c2c[nH]c3ccccc23)c(=O)[nH]c1=O | 15.8 µM (active) |  |
| O=C1CN=C(c2cccc(Br)c2)c2cc(Br)ccc2N1 |  | -0.913% (inactive) |
| COCCNC(=O)c1c(NC(=O)c2ccc(Br)o2)n(Cc2ccccc2)c2nc3ccccc3nc12 | 20.6 µM (active) |  |
| CN1C(=O)C(=Cc2ccc(N3CCOCC3)o2)C(=O)N(C)C1=O | 23.1 µM (active) |  |
| C=C1C(=O)OC2C1CCC(C)C1(O)C=CC(=O)C21C (stereo not drawn) |  | 0.263% (inactive) |
| CN1C(=O)/C(=C/c2ccc(N3CCCCCC3)o2)C(=O)NC1=S | 15.8 µM (active) |  |
| O=C1NC(=O)N(c2ccc3c(c2)OCO3)C(=O)/C1=C/c1ccc(N2CCCCC2)o1 | 23.1 µM (active) |  |
| Nc1ccc2c3c(cccc13)-c1ccccc1-2 | 4.11 µM (active) |  |
| Cc1cc(/C=C2\C(=O)NC(=O)N(c3ccc(Br)cc3)C2=O)c(C)n1C |  | -0.904% (inactive) |
| CCN(CC)c1ccc(N=Cc2c(O)n(CCC3=CCCCC3)c(=O)[nH]c2=O)cc1 | 3.66 µM (active) |  |
| CC1=CC(=Cc2sc3ccccc3[n+]2C)C=C(C)O1 | 6.51 µM (active) |  |
| O=C1NC(=O)N(c2ccc3c(c2)OCO3)C(=O)/C1=C\c1ccc(N2CCCCC2)o1 | 20.6 µM (active) |  |
| Cc1cccc(-n2c(/C=C/c3ccc([N+](=O)[O-])o3)nc3ccccc3c2=O)c1 | 3.66 µM (active) |  |
| CC/C(=N\NC(=O)c1ccccc1O)c1c(O)n(Cc2ccccc2)c(=O)[nH]c1=O | 20.6 µM (active) |  |
| CN(C)c1ccc(/C=C/C=C2/C(=O)NC(=O)N(c3ccccc3)C2=O)cc1 | 23.1 µM (active) |  |
| CCN(CC)c1ccc(/C=C2\C(=O)NC(=S)N(c3ccc(OC)cc3OC)C2=O)o1 | 16.4 µM (active) |  |

| Compound | Potency | activity, negative = fluorescence increase |
| --- | --- | --- |
| CN1C(=O)/C(=C\c2ccc(N3CCCCC3)o2)C(=O)NC1=S | 17.7 µM (active) |  |
| CCCCNC(=O)/C(C#N)=c1\s/c(=C\c2ccccc2OC(F)F)c(=O)n1CCCOC | 16.4 µM (active) |  |
| CCN1C(=O)/C(=C/c2ccc(N(CC)CC)cc2OC)C(=O)NC1=S |  | -8.27% [at 46.1 µM] (inactive) |
| COc1cc2c(cc1O)[C@@H]1Cc3ccc(OC)c(O)c3CN1CC2 |  | -7.77% (inactive) |
| Cc1cc(C)cc(N2C(=O)NC(=O)/C(=C\C=C\c3ccco3)C2=O)c1 |  | -22.3% (inactive) |
| Cc1cccc(-n2c(/C=C/c3c(C)[nH]c4ccccc34)nc3ccccc3c2=O)c1 | 16.4 µM (active) |  |
| COc1ccc(-n2c(/C=C/c3ccc(O)c(OC)c3)nc3ccccc3c2=O)cc1 | 23.1 µM (active) |  |
| Cc1ccc(CNC(=O)c2ccccc2NC(=O)c2nsc3ccccc23)cc1 | 20.6 µM (active) |  |
| Cc1cc(N(CCCl)CCCl)ccc1C=Cc1ccncn1 | 23.1 µM (active) |  |
| O=C1NC(=S)SC1=Cc1ccc(N(CCCl)CCCl)cc1 | 15.8 µM (active) |  |
| CC(C)c1ccc(N2C(=O)NC(=O)/C(=C/C=C/c3ccco3)C2=O)cc1 | 17.7 µM (active) |  |
| O=[N+]([O-])c1ccc(N2CCOCC2)c2c1no[n+]2[O-] |  | -16.4% (inactive) |
| CC(=O)O[C@@]12CO[C@@H]1C[C@H](OC1OCC(O)C(O)C1O)[C@@]1(C)C(=O)[C@H](O)C3=C(C)[C@@H](OC(=O)[C@H](O)[C@@H](NC(=O)c4ccccc4)c4ccccc4)C[C@@](O)([C@@H](OC(=O)c4ccccc4)C12)C3(C)C (stereo partly drawn) |  | -10.3% (inactive) |
| Cc1ccccc1-n1c(/C=C/c2ccc(N(C)C)cc2)nc2ccccc2c1=O | 5.8 µM (active) |  |
| C=CCn1c(O)c(C(C)=Nc2ccc(N(CC)CC)cc2)c(=O)[nH]c1=O |  | -6.28% (inactive) |
| Cc1c2ccncc2c(C)c2c1[nH]c1ccccc12 | 14.6 µM (active) |  |
| Cc1cccc(N2C(=O)NC(=O)/C(=C\C=C\c3ccco3)C2=O)c1 |  | -12.9% (inactive) |
| O=c1[nH]c(CN2CC=C(c3ccccc3)CC2)nc2scc(-c3ccccc3)c12 | 23.1 µM (active) |  |
| CC(=O)OC1C2(CC3N4C(=O)C5(CO)SSC4(CC31O)C(=O)N5C)OC(C)C(C)(C)C2=O (stereo not drawn) |  | -3.88% (inactive) |
| O=c1c2ccccc2nc(/C=C/c2ccccc2O)n1-c1ccc(Br)cc1 | 20.6 µM (active) |  |
| CCN(CC)c1ccc(N=Cc2c(O)n(Cc3ccccc3)c(=O)[nH]c2=O)cc1 | 7.31 µM (active) |  |

| Compound | Potency | activity, negative = fluorescence increase |
| --- | --- | --- |
| O=c1nc(/C=C/c2ccc(Cl)cc2Cl)cc(C(F)(F)F)[nH]1 |  | -0.355% (inactive) |
| COc1ccc(-c2ccc(OC)c(OC)c2OC)cc1 |  | -11.7% (inactive) |
| COC(=O)C1=C(C)N(Cc2ccco2)C(=O)/C1=C\c1ccc(N(C)C)cc1 | 13 µM (active) |  |
| NC(=Nc1ccccc1)NN=Cc1c[nH]c2ccccc12 |  | -1.44% (inactive) |
| CC(C)c1ccc(N2C(=O)NC(=O)/C(=C\C=C\c3ccco3)C2=O)cc1 | 17.7 µM (active) |  |
| COc1ccc(-n2cnc3cc(C(=O)N4CCC5(CC4)OCCO5)ccc32)cc1 |  | 3.42% (inactive) |
| O=c1c2ccccc2nc(/C=C/c2ccc([N+](=O)[O-])o2)n1-c1ccc(O)cc1 | 15.8 µM (active) |  |
| O=Cc1c(C(=O)O)n(Cc2ccc(Cl)cc2)c2ccccc12 | 20.6 µM (active) |  |
| COCCCn1c(=O)/c(=C\c2ccccc2OC(F)F)s/c1=C(/C#N)C(=O)NCCOC | 20.6 µM (active) |  |
| Cc1cccc(CN2CCCC(C(=O)c3cccc(OC(C)C)c3)C2)n1 (stereo not drawn) |  | -4.3% [at 46.1 µM] (inactive) |
| C/C(=C\c1ccc(N(C)C)cc1)[N+](=O)[O-] |  | 0.666% (inactive) |
| COCCCNC(=O)c1c(NC(=O)c2ccco2)n(Cc2ccccc2)c2nc3ccccc3nc12 |  | 0.679% (inactive) |
| CCN(CC)c1ccc(C=C2C(=O)N(C)C(=S)N(C)C2=O)o1 | 14 µM (active) |  |
| CCS(=O)(=O)N1N=C(c2cccc(NS(C)(=O)=O)c2)CC1c1ccccc1 (stereo not drawn) | 18.4 µM (active) |  |
| CCC(C)N1C(=O)/C(=C\c2ccc(N3CCCCCC3)cc2)C(=O)NC1=S (stereo not drawn) |  | -23.4% [at 46.1 µM] (inactive) |
| CN1C(=O)C(=Cc2ccc(N3CCOCC3)o2)C(=O)N(C)C1=S | 20.6 µM (active) |  |
| CN(C)c1ccc(C(=O)c2ccc(N(C)C)cc2)cc1 |  | -0.231% (inactive) |
| Cc1cccc(-n2c(O)c(/C=C/C=Nc3ccccc3)c(=O)[nH]c2=O)c1 | 5.17 µM (active) |  |
| CN1/C(=C\C=C2C(=O)NC(=O)NC2=O)C(C)(C)c2ccccc21 | 4.61 µM (active) |  |
| CCN(CC)c1ccc(/C=C2\C(=O)NC(=S)N(C)C2=O)o1 | 12.5 µM (active) |  |
| Cc1cc(N2CCCC2)ccc1C=C(C#N)C#N | 7.31 µM (active) |  |
